A short description of experiment [1]: NCI Yeast Anticancer Drug Screen. Data for the rad50 strain (AID 155).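 Also: 0% = growth of vehicle-only cultures of the same strain.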 As to conditions: S. cerevisiae rad50 strain growth inhibition; at 50.0 µM; hits give high values. The essentials: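 Relative growth inhibition (compound vs vehicle) was measured in yeast with a defined repair-gene alteration.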
Experiment [2] in a line: NCI Yeast Anticancer Drug Screen. Data for the mec2-1 strain (AID 157). As to conditions: S. cerevisiae mec2-1 strain, at 50.0 µM, hits give high values. The essentials:
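Mutant yeast (mec2-1) grown with compound; growth inhibition relative to vehicle control reported.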

Experiment [3] is described as follows: NCI Yeast Anticancer Drug Screen. Data for the sgs1 mgt1 strain (AID 161).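 Also: 0% = growth of cultures given vehicle only.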 As to conditions: S. cerevisiae sgs1 mgt1 strain, at 50.0 µM, hits give high values. Put shortly:
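Growth of a repair-deficient yeast mutant was monitored after compound treatment and expressed as inhibition relative to vehicle-treated cultures.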

Experiment [4] is described as follows: NCI Yeast Anticancer Drug Screen. Data for the cln2 rad14 strain (AID 165).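 Also: 0% = growth equal to vehicle treated cultures.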 As to conditions: S. cerevisiae cln2 rad14 strain, at 50.0 µM, hits give high values. Put shortly: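 Readout is yeast growth inhibition versus vehicle-treated controls, using a strain with cln2 and rad14 alterations exposed to compound.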
Experiment [5] in a line: NCI Yeast Anticancer Drug Screen. Data for the bub3 strain (AID 167). As to conditions: S. cerevisiae bub3 mutant strain, at 50.0 µM, hits give high values. The essentials: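 Screening used yeast with an engineered genetic alteration affecting cell cycle control. Compound-exposed cultures were compared with vehicle cultures, and reduced growth was taken as inhibition.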
Experiment [6] is described as follows: NCI Yeast Anticancer Drug Screen. Data for the mlh1 rad18 strain (AID 175). As to conditions: S. cerevisiae mlh1 rad18 strain growth inhibition; at 50.0 µM; hits give high values. The essentials:
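Genetically defined yeast (DNA repair-deficient) exposed to compounds; growth inhibition determined relative to vehicle.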

Compounds without any hit were thinned out: in the full panel of roughly 79,000, 15% have a hit. Values without a mark were called inactive. The source made the active and inactive calls. Rule as the data show it: active = growth inhibition above about 70%; inactive = the rest.

`CCC12CC3(C(=O)OC)OC1C(O)CN1CCc4c(n3c3cc(OC)ccc43)C12` (stereo unspecified): the growth inhibition is 6.9% in experiment [1]; -42.1% in experiment [2]; 12.2% in experiment [3]; 5.05% in experiment [4]; -9.35% in experiment [5]; 1.5% in experiment [6].

As for `Cc1ccc(C2(O)c3ccccc3N=NN2C)cc1` (stereo unspecified), the growth inhibition was 2.6% in experiment [1]; 0.5% in experiment [2]; 4% in experiment [3]; -16.8% in experiment [4]; 14% in experiment [5]; 9.75% in experiment [6].

Regarding `Clc1ccc(-c2nnc(-c3ccc(Cl)c(Cl)c3)o2)cc1Cl`, the growth inhibition in experiment [1] is 0.25%; in experiment [2], 9.95%; in experiment [3] it was 17.8%; in experiment [4], -30.5%; in experiment [5] it was -10.9%; in experiment [6], 22.9%.

As for `CC(C)(C)OC(=O)CC1(C)NC(C(=O)O)C(C)(C)S1` (stereo unspecified), the growth inhibition in experiment [1] is 13.3%; in experiment [2], -0.65%; in experiment [3], -10.9%; in experiment [4], -9.75%; in experiment [5] it was 14.8%; in experiment [6], 10.8%.

`Nc1ccc(Cl)c(N)c1`: the growth inhibition in experiment [1] was 9.1%; in experiment [2], 26.4%; in experiment [3], 18.2%; in experiment [4] it was 20.1%; in experiment [5], 14.9%; in experiment [6] it was 21.9%.

In the case of `CCCCCCCCC1CCC(=O)O1` (stereo unspecified), the growth inhibition in experiment [1] was 19.8%; in experiment [2], 1.8%; in experiment [3], 16.7%; in experiment [4] it was 7.45%; in experiment [5], 7.25%; in experiment [6], 9%.

For `COC1(OC)C2(Cl)C(Cl)=C(Cl)C1(Cl)C1CCCCC12` (stereo unspecified), the growth inhibition was 12.7% in experiment [1]; 11.1% in experiment [2]; 15.5% in experiment [3]; -57% in experiment [4]; -5.15% in experiment [5]; 2.3% in experiment [6].

In the case of `O=C1C(O)=C(Cl)C(=O)C(OC2=C(Cl)C(=O)C(OC3=C(Cl)C(=O)C(OC4=C(Cl)C(=O)C(Cl)=C(Cl)C4=O)=C(Cl)C3=O)=C(Cl)C2=O)=C1Cl`, the growth inhibition in experiment [1] was 9.55%; in experiment [2], 3.5%; in experiment [3], -17.3%; in experiment [4] it was -4.3%; in experiment [5], -2.35%; in experiment [6] it was 22.3%.

As to `O=C(OC1OC(COCc2ccccc2)C(OCc2ccccc2)C1OCc1ccccc1)c1ccc([N+](=O)[O-])cc1` (stereo unspecified), the growth inhibition in experiment [1] was 25.2%; in experiment [2], -12.2%; in experiment [3] it was 16.2%; in experiment [4], -26.1%; in experiment [5], -5.3%; in experiment [6], -1.35%.

In the case of `O=C1c2cc([N+](=O)[O-])cc3cc([N+](=O)[O-])cc(c23)C(=O)N1CCNCCNCCNCCN1C(=O)c2cc([N+](=O)[O-])cc3cc([N+](=O)[O-])cc(c23)C1=O`, the growth inhibition in experiment [1] was 85.1% (active); in experiment [2], 90.4% (active); in experiment [3], 91.5% (active); in experiment [4], 90.8% (active); in experiment [5], 89% (active); in experiment [6], 86.1% (active).

As to `CSc1nc2cc(C)c(C)cc2[nH]1`, the growth inhibition was -5.1% in experiment [1]; -3.1% in experiment [2]; 27.8% in experiment [3]; -25.5% in experiment [4]; 15.1% in experiment [5]; -6.85% in experiment [6].

Turning to `C/C(CC(N)=O)=C1\C(=O)NN(c2ccccc2)C1=O`, the growth inhibition in experiment [1] was 23.1%; in experiment [2], 26.4%; in experiment [3] it was 48.2%; in experiment [4], 7.3%; in experiment [5] it was 40%; in experiment [6], 36.4%.

For the compound `O=C1CC(c2ccccc2)S(=O)(=O)c2ccccc2N1` (stereo unspecified), the growth inhibition was -13.6% in experiment [1]; -8.5% in experiment [2]; 1.5% in experiment [3]; 10.2% in experiment [4]; 11.3% in experiment [5]; 1.45% in experiment [6].

Take `COc1ccc(NC(=O)N(C)Cc2ccccc2Cl)cc1`: the growth inhibition in experiment [1] was -0.35%; in experiment [2], -10.8%; in experiment [3] it was 1.9%; in experiment [4], -12.6%; in experiment [5] it was 11.2%; in experiment [6], 0.4%.

Consider `CN(/N=C/c1ccc(O)c(/C=N/N(C)c2ccccn2)n1)c1ccccn1`, for which the growth inhibition is -9.45% in experiment [1]; 8% in experiment [2]; -3.35% in experiment [3]; -11.9% in experiment [4]; -2.7% in experiment [5]; 8.3% in experiment [6].

On to `CC1(C)C2=CCCC(=O)[C@@]2(C)CC[C@@H]1O`, for which the growth inhibition in experiment [1] was -4.15%; in experiment [2], 4.65%; in experiment [3], -4.9%; in experiment [4], -26.1%; in experiment [5], 1.55%; in experiment [6], 3.35%.

For the compound `CCNC(=O)OCCN(CCOC(=O)NCC)CCc1ccccc1`, the growth inhibition in experiment [1] was 8.7%; in experiment [2], 9.15%; in experiment [3], 15.5%; in experiment [4], -7.75%; in experiment [5], -17.4%; in experiment [6] it was 6.3%.

For `CCOC(=O)c1cc(CC)sc1N`, the growth inhibition in experiment [1] was -1.55%; in experiment [2], -9.75%; in experiment [3] it was 10.7%; in experiment [4], -10.2%; in experiment [5], 12.2%; in experiment [6], -12.5%.

Consider `Cc1ccc(S(=O)(=O)OC(c2ccccc2)C(F)(F)F)cc1` (stereo unspecified), for which the growth inhibition in experiment [1] was -4.05%; in experiment [2] it was -15.6%; in experiment [3] it was -7.2%; in experiment [4], 6.9%; in experiment [5], 2.9%; in experiment [6], 2.85%.

As for `O=C1CC2(CCCC2)CC(=O)N1`, the growth inhibition is -11.2% in experiment [1]; -11.4% in experiment [2]; -15.6% in experiment [3]; -29.4% in experiment [4]; 6.4% in experiment [5]; -8.1% in experiment [6].

As to `C1CC2CCC1CN(C1COC(N3CC4CCC(CC4)C3)CO1)C2` (stereo unspecified), the growth inhibition is -5.15% in experiment [1]; 1.55% in experiment [2]; 9.7% in experiment [3]; 58.4% in experiment [4]; 4.9% in experiment [5]; -0.65% in experiment [6].

For the origin of these results see PubChem BioAssay (NCI).
